These results are taken from PubChem BioAssay (NCATS).

SMILES strings stand for the structures. Results filed as inconclusive are left out. A number with no mark means an inactive call. Active and inactive are the calls of the source. Calls follow the shape of the dose curve; as a rule, active = well fitted curve in the direction sought with a large enough effect; inconclusive = small, poorly fitted or top-dose-only effect, or another doubt; inactive = no such curve, though single readings can be large; an effect the other way counts as inactive or inconclusive.

The target of assay [1] is Cellular tumor antigen p53 (Homo sapiens) (UniProt P04637). As to the kind of experiment: Primary qHTS for small molecule compounds that upregulate eGFP-tagged delta133p53alpha (in N-terminal) cells. (AID 2060322). Also: nearly all actives have a fitted effect of over 75% in size. Also: potency is read from the fitted curve at half-maximal effect.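 As to activation: cells pre-induced with doxycycline then dosed without doxycycline; series mostly up to about 56 µM; 0% = DMSO vehicle and 100% = reference activator.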 The settings on record: NCI-H358 eGFP-delta133p53alpha fluorescence, 24 h; activation: stronger effect = higher value. A digest of the protocol: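 NCI-H358 cells pre-induced 24 h with 10 ng/ml doxycycline for eGFP-delta133p53alpha, plated dox-free and exposed 24 h at 37C to titrated compounds. Fixed, Hoechst-stained; gated GFP peak intensity by laser scanning cytometry, normalized to DMSO (0%) and 57.5 uM 5-azacytidine (100%).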
In general terms: Quantitative high-throughput screening tests each substance at several concentrations.

In assay [2] the target is Aldehyde dehydrogenase, mitochondrial (Homo sapiens) (UniProt P05091). As to the kind of experiment: qHTS for Inhibitors of the Aldehyde Dehydrogenase Family (ALDH2) Primary screen (AID 2061308).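 Also: plate controls were vehicle for no effect and reference inhibitor for full effect; nearly all actives have a fitted effect of over 55% in size.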
Assay [3] concerns the target Retinaldehyde dehydrogenase 3 (Homo sapiens) (UniProt P47895). As to the kind of experiment: qHTS for Inhibitors of the Aldehyde Dehydrogenase Family (ALDH1A3) Primary screen (AID 2061315).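 Also: plate controls were DMSO vehicle for no effect and reference inhibitor for full effect.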

Chain of Cellular tumor antigen p53 (Homo sapiens) (P04637 whole entry, looked up): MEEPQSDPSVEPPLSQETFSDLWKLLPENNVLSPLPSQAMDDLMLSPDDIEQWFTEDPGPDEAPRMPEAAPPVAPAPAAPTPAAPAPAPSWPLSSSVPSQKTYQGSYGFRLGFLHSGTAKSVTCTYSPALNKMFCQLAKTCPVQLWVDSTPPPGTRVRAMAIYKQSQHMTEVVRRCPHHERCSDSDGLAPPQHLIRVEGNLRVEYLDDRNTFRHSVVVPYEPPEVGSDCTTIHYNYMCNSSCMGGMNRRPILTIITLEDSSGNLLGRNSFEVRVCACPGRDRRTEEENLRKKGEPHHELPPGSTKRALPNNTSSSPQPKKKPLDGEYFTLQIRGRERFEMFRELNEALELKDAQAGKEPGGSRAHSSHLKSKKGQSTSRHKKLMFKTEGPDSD

In the case of `CC1C(OC(=O)c2ccccc2)C(O)C2C(C(=O)O)=COC(OC3OC(CO)C(O)C(O)C3O)C12` (centres undefined), the activation in assay [1] was -16%. In addition, the Potency result in assay [2] and in assay [3] was “inactive” throughout.

Consider `C[C@@H]1N[C@H]2N(C1=O)c1ccccc1[C@@]2(O)C[C@@H]1C(=O)N[C@@H](C)c2nc3ccccc3c(=O)n21`, for which, in assay [1], the activation is -22.9%. For the same compound, the Potency result in assay [2] and in assay [3] was “inactive” each time.

On to `C=C1C(=O)O[C@@H]2[C@H]3C(C)=CC(=O)C3=C(C)CC[C@@H]12`, for which the Potency in assay [1] was 10.7 µM (active). Moreover, the Potency entry in assay [2] and in assay [3] was “inactive” in each case.

In the case of `COc1ccc(/C=C/C(=O)O[C@@H]2[C@@H](O)[C@H](C)O[C@@H](OC3C4C=COC(O[C@@H]5O[C@H](CO)[C@@H](O)[C@H](O)[C@H]5O)C4C4(CO)OC34)[C@@H]2O)cc1OC` (some centres undefined), the activation in assay [1] was -13%. Moreover, the Potency entry in assay [2] and in assay [3] was “inactive” in each case.

As for `O=C(O)Cc1cc(I)c(Oc2ccc(O)c(I)c2)c(I)c1`, the activation in assay [1] is 2.39%. In addition, the Potency entry in assay [2] and in assay [3] was “inactive” throughout.

`COc1ccc(/C=C/C(=O)O[C@@H]2[C@@H](O)[C@H](C)O[C@@H](O[C@H]3[C@@H]4C=CO[C@@H](O[C@H]5O[C@@H](CO)[C@H](O)[C@@H](O)[C@@H]5O)[C@@H]4[C@@]4(CO)O[C@@H]34)[C@@H]2OC(C)=O)cc1`: in assay [1], the activation was -12.5%. Further, the Potency entry in assay [2] and in assay [3] was “inactive” throughout.

For `O=C(N/N=C/c1ccc(O)c(O)c1)c1cc2ccccc2cc1O`, the activation in assay [1] is 4.33%. The Potency entry in assay [2] and in assay [3] was “inactive” in each case.

On to `C/C=C/C=C/C=C/C(=O)OC1C=C(C=O)C(O)(C(=O)O)C2(C)CCCC(C)(C)C12` (centres undefined), for which the activation in assay [1] is -9.92%. The Potency entry in assay [2] and in assay [3] was “inactive” each time.

As for `CC(CCC1(O)OC2CC3C4CC=C5C[C@@H](O[C@@H]6O[C@H](CO)[C@@H](O[C@@H]7O[C@@H](C)[C@H](O)[C@@H](O)[C@H]7O)[C@H](O)[C@H]6O[C@@H]6O[C@@H](C)[C@H](O)[C@@H](O)[C@H]6O)CC[C@]5(C)C4CC[C@]3(C)[C@@]2(O)[C@@H]1C)CO[C@@H]1O[C@H](CO)[C@@H](O)[C@H](O)[C@H]1O` (some centres undefined), the activation in assay [1] is -8.04%. Besides, the Potency entry in assay [2] and in assay [3] was “inactive” in each case.

With `Cc1nc(N2CCN(C(=O)c3ccco3)CC2)c2c3c(sc2n1)CCCC3`, the activation in assay [1] is -12.9%. Also, the Potency entry in assay [2] and in assay [3] was “inactive” in each case.

As for `Cc1cc(C(=O)N2Cc3cnn(C)c3Nc3ccccc32)ccc1CNC(=O)N1CCN(Cc2cc(O)cc(O)c2)CC1`, the activation in assay [1] is -7.16%. Besides, the Potency entry in assay [2] and in assay [3] was “inactive” throughout.

With `CC(C)(C)c1cc(CN2CCN(CC(O)c3ccc(Cl)cc3)CC2)cc(C(C)(C)C)c1O` (centres undefined), the activation in assay [1] is -0.477%. Also, the Potency result in assay [2] and in assay [3] was “inactive” in each case.

With `COc1ccccc1CC(C(=O)O)N(C)C(=O)c1ccccc1` (centres undefined), the activation in assay [1] is -8.04%. Moreover, the Potency result in assay [2] and in assay [3] was “inactive” each time.

Turning to `CC(C)(O)C1CC=C(C(=O)OC[C@H]2O[C@@H](Oc3cc(C(=O)O)cc(O)c3O)[C@H](O)[C@@H](O)[C@@H]2O)CC1` (some centres undefined), the activation in assay [1] is -22.1%. Also, the Potency entry in assay [2] and in assay [3] was “inactive” each time.

As for `C=C(C)[C@@H]1CC[C@]2(C)CC[C@]3(C)C(CCC4[C@@]5(C)CC[C@H](O)C(C)(C)C5CC[C@]43C)C12` (some centres undefined), in assay [1], the activation is -19.6%. For the same compound, the Potency entry in assay [2] and in assay [3] was “inactive” in each case.

Consider `O=C(CO)[C@@H](O)[C@H](O[C@@H]1O[C@H](CO)[C@H](O)[C@H](O)[C@H]1O)[C@H](O)CO`, for which the activation in assay [1] was 28.3%. The Potency result in assay [2] and in assay [3] was “inactive” throughout.

Regarding `C[C@@H]1CC[C@]2(C(=O)O)CC[C@]3(C)C(=CCC4[C@]5(C)C(CC[C@]43C)C(C)(C)[C@@H](O)[C@H](O)[C@@H]5O)C2[C@]1(C)O` (some centres undefined), the activation in assay [1] was -4.46%. In addition, the Potency entry in assay [2] and in assay [3] was “inactive” each time.

Regarding `Cc1noc(-c2ccc(-c3ccc(CC(=O)O)cc3)cc2)c1NC(=O)O[C@H](C)c1ccccc1`, the activation in assay [1] was -1.79%. The Potency result in assay [2] and in assay [3] was “inactive” in each case.

As for `Cn1nccc1-c1ccccc1Oc1ccc(S(=O)(=O)Nc2nccs2)cc1C#N`, in assay [1], the activation was 3.67%. Besides, the Potency entry in assay [2] and in assay [3] was “inactive” in each case.

On to `C[C@]12CCC[C@](C)(C(=O)O)C1[C@@H](O)[C@@H](O)C13CC(CCC12)C(CO)(O[C@@H]1O[C@H](CO)[C@@H](O)[C@H](O)[C@H]1O)C3` (some centres undefined), for which the activation in assay [1] was -9.16%. For the same compound, the Potency result in assay [2] and in assay [3] was “inactive” each time.

Take `C=C[C@@]1(C)CCC2=C([C@H]1OC(C)=O)[C@H](OC(C)=O)CC1[C@](C)(C(=O)OC)CC[C@H](OC(C)=O)[C@]21C` (some centres undefined): in assay [1], the activation is 15.2%. Further, the Potency result in assay [2] and in assay [3] was “inactive” in each case.

In the case of `CCN1C(C)(C)CC(Oc2ccc(C(=O)Nc3ccc(NC(=O)Nc4cc(C(C)(C)C)on4)cc3)nc2)CC1(C)C`, in assay [1], the Potency was 21.3 µM (active). The Potency entry in assay [2] and in assay [3] was “inactive” throughout.

As for `CC(=O)O[C@H]1C[C@@H](O)C(C)(C)C2C[C@@H](OC(C)=O)[C@@]3(C)C4=CCC(C(CO)CC(O)C5OC5(C)C)[C@]4(C)CCC3[C@]21C` (some centres undefined), in assay [1], the activation is -9.16%. The Potency result in assay [2] and in assay [3] was “inactive” each time.

With `CC(=O)NCc1cccc(OC[C@@H](O)CNCCc2ccc(NS(=O)(=O)c3ccccc3)cc2)c1`, the activation in assay [1] is 8.93%. In addition, the Potency entry in assay [2] and in assay [3] was “inactive” in each case.

Regarding `CC1(C)CC[C@]2(C(=O)O[C@@H]3O[C@H](CO)[C@@H](O)[C@H](O)[C@H]3O)CC[C@]3(C)C(=CCC4[C@@]5(C)C[C@@H](O)[C@H](O)[C@](C)(C(=O)O)C5CC[C@]43C)C2C1O` (some centres undefined), the activation in assay [1] was -2.68%. The Potency result in assay [2] and in assay [3] was “inactive” throughout.

Take `CC(=O)OC1C(C)C2C(OC3OC(CO)C(O)C(O)C3O)OC=C(C(=O)O)C2C1OC(=O)c1ccccc1` (centres undefined): the activation in assay [1] was 5.34%. Further, the Potency entry in assay [2] and in assay [3] was “inactive” throughout.

Consider `CC(=O)OC1CC(=O)C2(C)C3CC4=C(OC(C)CC4=O)OC3(C)CCC2C1(C)C` (centres undefined), for which the activation in assay [1] is -6.11%. In addition, the Potency result in assay [2] and in assay [3] was “inactive” in each case.

In the case of `C=C1CC[C@]2(C(=O)O[C@@H]3O[C@H](CO)[C@@H](O)[C@H](O)[C@H]3O)CC[C@]3(C)C(=CCC4[C@@]5(C)C[C@H](O)[C@@H](O[C@@H]6O[C@H](C(=O)O)[C@@H](O)[C@H](O)[C@H]6O)[C@](C)(C=O)C5CC[C@]43C)C2C1` (some centres undefined), the activation in assay [1] was -11.6%. Moreover, the Potency result in assay [2] and in assay [3] was “inactive” each time.

`C=C1C(=O)O[C@@H]2C[C@]3(C)[C@@H](CCC(C)=O)[C@@H]3C[C@H]12`: the activation in assay [1] is 5.36%. The Potency result in assay [2] and in assay [3] was “inactive” each time.

Regarding `OC[C@H]1O[C@@H](Oc2ccc3c(c2)OC[C@H]2c4cc5c(cc4O[C@@H]32)OCO5)[C@H](O)[C@@H](O)[C@@H]1O`, the activation in assay [1] is -13.7%. The Potency entry in assay [2] and in assay [3] was “inactive” each time.

Turning to `COc1cn(-c2ccc(-n3cccn3)cc2F)nc(-c2ccnn2-c2ccccc2)c1=O`, the activation in assay [1] is 0%. Further, the Potency result in assay [2] and in assay [3] was “inactive” throughout.

Regarding `CCN(CC)c1ccc2c(O)c(C=Nc3ccc(CC(=O)O)c(-c4c5c(nc6ccccc46)CCC(C(=O)NN)C5)c3)c(=O)oc2c1` (centres undefined), the Potency in assay [1] is 5.36 µM (active). Further, the Potency entry in assay [2] and in assay [3] was “inactive” in each case.

`C=C(C)[C@H]1C[C@@H](O)C(=C)CC[C@@H](O)C(=C)[C@@H](O)C1`: the activation in assay [1] was -8.04%. For the same compound, the Potency entry in assay [2] and in assay [3] was “inactive” each time.

For `CC(=O)OC[C@]1(O)[C@H]2[C@H](OC(=O)CC(C)C)OC=C(CO[C@@H]3O[C@H](CO)[C@@H](O)[C@H](O)[C@H]3O)[C@H]2C[C@@H]1O`, in assay [1], the activation was -1.79%. Further, the Potency entry in assay [2] and in assay [3] was “inactive” in each case.

As to `CC(C)(O)[C@@H]1CC[C@]2(CO)[C@@H](O)CC[C@](C)(O)[C@H]2[C@@H]1O[C@@H]1O[C@H](CO)[C@@H](O)[C@H](O)[C@H]1O`, in assay [1], the activation was 1.53%. For the same compound, the Potency entry in assay [2] and in assay [3] was “inactive” throughout.

Turning to `C/C=C(\C)C(=O)OC1C=C(C)CC(OC(=O)c2ccc(O)cc2)C2C1(C)CCC2(O)C(C)C` (centres undefined), the activation in assay [1] is -7.63%. Besides, the Potency entry in assay [2] and in assay [3] was “inactive” in each case.

In the case of `CCn1cc(C2=NOC(C(=O)Nc3c(C)n(C)n(-c4ccccc4)c3=O)C2)c(C)n1` (centres undefined), the activation in assay [1] is 9%. The Potency result in assay [2] and in assay [3] was “inactive” each time.

Turning to `C=C(C)C1CC2(CO)C(=CC1=O)CCC(O)C2C` (centres undefined), in assay [1], the activation is -4.58%. For the same compound, the Potency entry in assay [2] and in assay [3] was “inactive” each time.

For `O=C(Nc1c(-c2cccs2)nc2ccccn12)c1ccc(Cl)cc1`, the activation in assay [1] was -8.59%. Further, the Potency entry in assay [2] and in assay [3] was “inactive” each time.

Take `CC1(CO)CCCC2(C)C1C(OC(=O)c1ccccc1)C=C1C(=O)OCC12O` (centres undefined): the Potency in assay [1] is 20.9 µM (active). The Potency result in assay [2] and in assay [3] was “inactive” in each case.

In the case of `O=C(Nc1ccn(Cc2c(F)cccc2C(F)(F)F)n1)c1c(F)cccc1F`, the activation in assay [1] was 1.67%. Besides, the Potency entry in assay [2] and in assay [3] was “inactive” each time.

Consider `Cc1cc(O[C@@H]2O[C@H](COC(=O)CC(=O)O)[C@@H](O)[C@H](O)[C@H]2O)c(C(C)C)cc1O`, for which, in assay [1], the activation is 0.763%. For the same compound, the Potency result in assay [2] and in assay [3] was “inactive” in each case.

`COc1ccc(S(=O)(=O)n2cnc3cc(C)c(C)cc32)cc1`: the activation in assay [1] was -3.67%. For the same compound, the Potency entry in assay [2] and in assay [3] was “inactive” throughout.
